Measured values from PubChem BioAssay AID1159580 (chemical genetic matrix, 2015).
Out of some 5,500 compounds screened, about 2,000 (36%) were called active. Another 18% or so got no clear call; they are omitted. This is one part of the list. Values without a mark were called inactive. Cut-off read from the data, not from the text of the source: active = normalized growth mostly below about 0.91 (no sharp cut-off); inconclusive = no clear call, values can overlap the other calls; inactive = mostly above about 0.92.

Experiment: chemical genetic growth profiling, strain panel (AID 1159580);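 note: tested at 20 µM; growth read once vehicle control cultures reached saturation at 30 °C; 1 = growth at the plate median or of vehicle wells; lower values mean less growth of the strain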
Conditions: growth OD
[1] = S. cerevisiae deletion strains, locus YJR075W, strain HOC1, active compounds read low
[2] = S. cerevisiae deletion strains, locus YMR307W, strain GAS1, active compounds read low
[3] = S. cerevisiae deletion strains, locus YNL128W, strain TEP1, active compounds read low
[4] = S. cerevisiae deletion strains, locus YNL322C, strain KRE1, active compounds read low
[5] = S. cerevisiae deletion strains, locus YPL055C, strain LGE1, active compounds read low
[6] = S. cerevisiae deletion strains, locus YPL241C, strain CIN2, active compounds read low
[7] = S. cerevisiae deletion strains, locus YDL101C, strain DUN1, active compounds read low
[8] = S. cerevisiae deletion strains, locus YHR030C, strain SLT2, active compounds read low

CCCn1c(=O)c2[nH]c(-c3ccc(OCC(=O)NCCN)cc3)nc2n(CCC)c1=O
normalized growth (S. cerevisiae deletion strains, locus YAL040C, strain CLN3, active compounds read low): 1.05 | normalized growth (S. cerevisiae deletion strains, locus YCL061C, strain MRC1 (second series), active compounds read low): 0.984 | normalized growth (S. cerevisiae deletion strains, locus YDR363W, strain ESC2, active compounds read low): 0.983 | normalized growth (S. cerevisiae deletion strains, locus YER002W, strain NOP16, active compounds read low): 0.986 | normalized growth [1]: 0.99 | normalized growth [2]: 1.01 | normalized growth [3]: 0.973 | normalized growth (S. cerevisiae deletion strains, locus YNL175C, strain NOP13, active compounds read low): 0.98 | normalized growth (S. cerevisiae deletion strains, locus YNL197C, strain WHI3, active compounds read low): 0.977 | normalized growth (S. cerevisiae deletion strains, locus YNL224C, strain SQS1, active compounds read low): 0.999 | normalized growth [4]: 0.95 | normalized growth (S. cerevisiae deletion strains, locus YOR083W, strain WHI5 (second series), active compounds read low): 0.984 | normalized growth [5]: 0.973 | normalized growth [6]: 0.985

CSc1cccc(N2C(=O)CC(c3c(Cl)cccc3Cl)CC2=O)c1
normalized growth (S. cerevisiae deletion strains, locus YAR019C, strain CDC15, active compounds read low): 0.99 | normalized growth (S. cerevisiae deletion strains, locus YBL105C, strain PKC1, active compounds read low): 0.98 | normalized growth (S. cerevisiae deletion strains, locus YBR135W, strain CKS1, active compounds read low): 0.987 | normalized growth (S. cerevisiae deletion strains, locus YBR136W, strain MEC1, active compounds read low): 0.989 | normalized growth (S. cerevisiae deletion strains, locus YBR160W, strain CDC28, active compounds read low): 0.989 | normalized growth (S. cerevisiae deletion strains, locus YDL017W, strain CDC7, active compounds read low): 0.99 | normalized growth (S. cerevisiae deletion strains, locus YDL028C, strain MPS1, active compounds read low): 0.997 | normalized growth [7]: 0.987 | normalized growth (S. cerevisiae deletion strains, locus YDL108W, strain KIN28, active compounds read low): 0.988 | normalized growth (S. cerevisiae deletion strains, locus YDL132W, strain cdc53, active compounds read low): 0.982 | normalized growth (S. cerevisiae deletion strains, locus YDL214C, strain PRR2, active compounds read low): 0.997 | normalized growth (S. cerevisiae deletion strains, locus YDR052C, strain DBF4, active compounds read low): 0.988 | normalized growth (S. cerevisiae deletion strains, locus YDR054C, strain cdc34, active compounds read low): 0.983 | normalized growth (S. cerevisiae deletion strains, locus YDR226W, strain ADK1, active compounds read low): 0.983 | normalized growth (S. cerevisiae deletion strains, locus YDR477W, strain SNF1, active compounds read low): 0.992 | normalized growth (S. cerevisiae deletion strains, locus YER123W, strain YCK3, active compounds read low): 0.975 | normalized growth (S. cerevisiae deletion strains, locus YER133W, strain GLC7, active compounds read low): 0.993 | normalized growth (S. cerevisiae deletion strains, locus YFL009W, strain cdc4, active compounds read low): 0.966 | normalized growth (S. cerevisiae deletion strains, locus YFL029C, strain CAK1, active compounds read low): 0.986 | normalized growth (S. cerevisiae deletion strains, locus YFR003C, strain YPI1, active compounds read low): 0.983 | normalized growth (S. cerevisiae deletion strains, locus YFR019W, strain FAB1, active compounds read low): 0.971 | normalized growth (S. cerevisiae deletion strains, locus YFR028C, strain CDC14, active compounds read low): 0.986 | normalized growth (S. cerevisiae deletion strains, locus YGR040W, strain KSS1, active compounds read low): 0.987 | normalized growth (S. cerevisiae deletion strains, locus YGR052W, strain FMP48, active compounds read low): 1.02 | normalized growth (S. cerevisiae deletion strains, locus YGR092W, strain DBF2, active compounds read low): 0.985 | normalized growth [8]: 0.894 | normalized growth (S. cerevisiae deletion strains, locus YHR079C, strain IRE1, active compounds read low): 0.904 | normalized growth (S. cerevisiae deletion strains, locus YHR082C, strain KSP1, active compounds read low): 0.948 | normalized growth (S. cerevisiae deletion strains, locus YHR205W, strain SCH9, active compounds read low): 0.916 | normalized growth (S. cerevisiae deletion strains, locus YIL147C, strain SLN1, active compounds read low): 0.996 | normalized growth (S. cerevisiae deletion strains, locus YJL095W, strain BCK1, active compounds read low): 0.956 | normalized growth (S. cerevisiae deletion strains, locus YJL128C, strain PBS2, active compounds read low): 0.955 | normalized growth (S. cerevisiae deletion strains, locus YJL157C, strain FAR1, active compounds read low): 0.985 | normalized growth (S. cerevisiae deletion strains, locus YJR016C, strain ILV3, active compounds read low): 0.987 | normalized growth (S. cerevisiae deletion strains, locus YJR066W, strain TOR1 (second series), active compounds read low): 0.566 (active) | normalized growth (S. cerevisiae deletion strains, locus YJR066W, strain TOR1, active compounds read low): 0.908 | normalized growth (S. cerevisiae deletion strains, locus YKL048C, strain ELM1, active compounds read low): 0.995 | normalized growth (S. cerevisiae deletion strains, locus YKL067W, strain YNK1, active compounds read low): 0.992 | normalized growth (S. cerevisiae deletion strains, locus YKL101W, strain HSL1, active compounds read low): 0.993 | normalized growth (S. cerevisiae deletion strains, locus YKL193C, strain SDS22, active compounds read low): 0.985 | normalized growth (S. cerevisiae deletion strains, locus YKL203C, strain TOR2, active compounds read low): 1.04 | normalized growth (S. cerevisiae deletion strains, locus YLR113W, strain HOG1, active compounds read low): 0.889 | normalized growth (S. cerevisiae deletion strains, locus YLR133W, strain CKI1, active compounds read low): 1 | normalized growth (S. cerevisiae deletion strains, locus YLR403W, strain SFP1, active compounds read low): 0.946 | normalized growth (S. cerevisiae deletion strains, locus YML070W, strain DAK1, active compounds read low): 0.995 | normalized growth (S. cerevisiae deletion strains, locus YMR001C, strain CDC5, active compounds read low): 0.992 | normalized growth (S. cerevisiae deletion strains, locus YMR205C, strain PFK2 (second series), active compounds read low): 0.997 | normalized growth (S. cerevisiae deletion strains, locus YMR277W, strain FCP1, active compounds read low): 0.983 | normalized growth (S. cerevisiae deletion strains, locus YNL006W, strain LST8, active compounds read low): 0.996 | normalized growth (S. cerevisiae deletion strains, locus YNL020C, strain ARK1, active compounds read low): 0.993 | normalized growth (S. cerevisiae deletion strains, locus YNL161W, strain CBK1, active compounds read low): 0.981 | normalized growth (S. cerevisiae deletion strains, locus YNL183C, strain NPR1, active compounds read low): 0.947 | normalized growth (S. cerevisiae deletion strains, locus YNL207W, strain RIO2, active compounds read low): 0.993 | normalized growth (S. cerevisiae deletion strains, locus YNL222W, strain SSU72, active compounds read low): 0.981 | normalized growth (S. cerevisiae deletion strains, locus YNL307C, strain MCK1 (second series), active compounds read low): 0.988 | normalized growth (S. cerevisiae deletion strains, locus YOL078W, strain AVO1, active compounds read low): 0.993 | normalized growth (S. cerevisiae deletion strains, locus YOL136C, strain PFK27, active compounds read low): 0.976 | normalized growth (S. cerevisiae deletion strains, locus YOR061W, strain CKA2, active compounds read low): 0.994 | normalized growth (S. cerevisiae deletion strains, locus YOR119C, strain RIO1, active compounds read low): 1 | normalized growth (S. cerevisiae deletion strains, locus YOR231W, strain MKK1, active compounds read low): 0.918 | normalized growth (S. cerevisiae deletion strains, locus YOR329C, strain SCD5, active compounds read low): 0.985 | normalized growth (S. cerevisiae deletion strains, locus YPL031C, strain PHO85, active compounds read low): 0.989 | normalized growth (S. cerevisiae deletion strains, locus YPL153C, strain RAD53, active compounds read low): 0.97 | normalized growth (S. cerevisiae deletion strains, locus YPL204W, strain HRR25, active compounds read low): 0.981 | normalized growth (S. cerevisiae deletion strains, locus YPL209C, strain IPL1, active compounds read low): 0.989 | normalized growth (S. cerevisiae deletion strains, locus YPL256C, strain CLN2, active compounds read low): 0.924 | normalized growth (S. cerevisiae deletion strains, locus YPR025C, strain CCL1, active compounds read low): 0.986 | normalized growth (S. cerevisiae deletion strains, locus YPR106W, strain ISR1, active compounds read low): 0.979 | normalized growth (S. cerevisiae deletion strains, locus YPR111W, strain DBF20, active compounds read low): 0.977 | normalized growth (S. cerevisiae deletion strains, strain NNK1, active compounds read low): 0.983 | normalized growth (S. cerevisiae deletion strains, strain TSCII, active compounds read low): 0.982

O=C(CC(Nc1ccccc1)c1ccccc1)C1CC1 (stereo not given)
normalized growth (S. cerevisiae deletion strains, locus YAL013W, strain DEP1, active compounds read low): 1 | normalized growth (S. cerevisiae deletion strains, locus YBR229C, strain ROT2, active compounds read low): 0.99 | normalized growth (S. cerevisiae deletion strains, locus YCL061C, strain MRC1, active compounds read low): 0.974 | normalized growth [7]: 0.988 | normalized growth (S. cerevisiae deletion strains, locus YDL134C, strain PPH21, active compounds read low): 0.982 | normalized growth (S. cerevisiae deletion strains, locus YDR150W, strain NUM1, active compounds read low): 0.982 | normalized growth (S. cerevisiae deletion strains, locus YEL061C, strain CIN8, active compounds read low): 0.992 | normalized growth (S. cerevisiae deletion strains, locus YGR078C, strain PAC10, active compounds read low): 1.03 | normalized growth [8]: 0.968 | normalized growth (S. cerevisiae deletion strains, locus YHR087W, strain rtc3, active compounds read low): 1.04 | normalized growth (S. cerevisiae deletion strains, locus YJL187C, strain SWE1, active compounds read low): 1 | normalized growth (S. cerevisiae deletion strains, locus YJR043C, strain POL32, active compounds read low): 0.996 | normalized growth [1]: 0.969 | normalized growth (S. cerevisiae deletion strains, locus YLR039C, strain RIC1, active compounds read low): 0.869 | normalized growth (S. cerevisiae deletion strains, locus YLR058C, strain SHM2 (second series), active compounds read low): 0.998 | normalized growth (S. cerevisiae deletion strains, locus YLR085C, strain ARP6, active compounds read low): 0.992 | normalized growth (S. cerevisiae deletion strains, locus YLR262C, strain YPT6, active compounds read low): 0.938 | normalized growth (S. cerevisiae deletion strains, locus YML094W, strain GIM5, active compounds read low): 1.01 | normalized growth (S. cerevisiae deletion strains, locus YMR219W, strain ESC1, active compounds read low): 0.994 | normalized growth (S. cerevisiae deletion strains, locus YMR263W, strain SAP30, active compounds read low): 1.01 | normalized growth [2]: 1.19 | normalized growth [3]: 0.989 | normalized growth (S. cerevisiae deletion strains, locus YNL153C, strain GIM3, active compounds read low): 1.01 | normalized growth (S. cerevisiae deletion strains, locus YNL298W, strain CLA4 (second series), active compounds read low): 0.985 | normalized growth [4]: 0.982 | normalized growth (S. cerevisiae deletion strains, locus YNR030W, strain Alg12, active compounds read low): 1 | normalized growth [5]: 1.02 | normalized growth [6]: 0.981 | normalized growth (S. cerevisiae deletion strains, locus YPR135W, strain CTF4, active compounds read low): 0.915 | normalized growth (S. cerevisiae strains, strain wild type, active compounds read low): 0.979
